Among all 39,000 compounds or so, about 3,300 (8.5%) were called active. The full list was thinned out, with actives kept by preference.

For this experiment, the system named is HepG2. The experiment in a line: cytotoxicity call (relative viability < 0.9). Conditions: 10 µM.
In the case of `CCS(=O)(=O)N1CC[C@]2(CC1)CN([C@@H](CO)c1c2c2ccc(cc2n1C)OC)C(=O)c1cccc(c1)F`, the cytotoxicity call was “inactive”.

As to `O=C(O)CCC(=O)NCc1cccnc1`, the cytotoxicity call was “inactive”.

For `C[C@H](CO)N1C[C@H](C)[C@@H](CN(C)C(=O)c2ccc3c(c2)OCO3)Oc2cc(C#Cc3ccccc3F)ccc2S1(=O)=O`, the cytotoxicity call is “inactive”.

As for `COc1ccc(S(=O)(=O)N(C)C[C@H]2Oc3ccc(NC(=O)c4ccncc4)cc3C(=O)N([C@@H](C)CO)C[C@@H]2C)cc1`, the cytotoxicity call is “inactive”.

With `CCc1nc2ccc(C(=O)Nc3cc(-c4ccccc4)ccc3OC)cn2c1N(C)CCCc1ccccc1`, the cytotoxicity call was “inactive”.

For `NCC1OC(OC2C(N)CC(N)C(OC3OC(CO)C(O)C(N)C3O)C2O)C(N)CC1O` (stereo unspecified), the cytotoxicity call was “inactive”.

Take `COc1ccc2c3c(n(c2c1)C)[C@H](CO)N(C[C@]13CCN(CC1)Cc1cccc(c1)F)C(=O)Nc1ccc(cc1)F`: the cytotoxicity call was “active”.

Regarding `C[C@@H]1CN([C@H](C)CO)C(=O)c2cc(NC(=O)Nc3ccc(C(F)(F)F)cc3)ccc2O[C@@H](C)CCCCO[C@H]1CN(C)C(=O)c1ccccc1`, the cytotoxicity call was “inactive”.

As for `CCC(CC)C(=O)N1c2ccccc2Sc2ccccc21`, the cytotoxicity call was “inactive”.

Regarding `C[C@@H]1CCCCO[C@H](CN(C)Cc2ccc(C(F)(F)F)cc2)[C@H](C)CN([C@@H](C)CO)C(=O)c2cc(NC(=O)CCCN(C)C)ccc2O1`, the cytotoxicity call is “active”.

As for `CC(=O)NCC(=O)N1CCC2(CC1)C(=O)N(CC1CC1)CCN2C`, the cytotoxicity call is “inactive”.

`C[C@H]1CN([C@@H](C)CO)C(=O)Cc2cc(NS(C)(=O)=O)ccc2O[C@@H]1CN(C)S(=O)(=O)c1cccs1`: the cytotoxicity call is “inactive”.

Turning to `C[C@H]1CN([C@@H](C)CO)C(=O)c2cc(NC(=O)Nc3ccc(F)cc3)ccc2O[C@@H]1CN(C)C(=O)Nc1ccc(C(F)(F)F)cc1`, the cytotoxicity call was “inactive”.

`C[C@@H]1CCCCO[C@@H](CN(C)C(=O)Nc2ccccc2)[C@@H](C)CN([C@@H](C)CO)C(=O)c2cc(NS(=O)(=O)c3ccccc3)ccc2O1`: the cytotoxicity call was “inactive”.

As to `COc1ccc(S(=O)(=O)N(C)C[C@@H]2OCCCC[C@@H](C)Oc3ccc(NS(C)(=O)=O)cc3C(=O)N([C@H](C)CO)C[C@H]2C)cc1`, the cytotoxicity call was “inactive”.

Consider `C[C@@H]1CN([C@H](C)CO)C(=O)c2cc(NC(=O)Nc3cccc4ccccc34)ccc2O[C@@H](C)CCCCO[C@@H]1CN(C)Cc1ccc2c(c1)OCO2`, for which the cytotoxicity call was “active”.

As to `COc1ccc(S(=O)(=O)Nc2cccc3c2O[C@H](CN(C)Cc2ccc(-c4ccccc4)cc2)[C@H](C)CN([C@H](C)CO)C3=O)cc1`, the cytotoxicity call was “inactive”.

Turning to `COc1ccc(COC[C@@]23Oc4ccccc4[C@@H](NC(=S)N2C)[C@@H]3CO[Si](C)(C)C(C)(C)C)cc1`, the cytotoxicity call was “active”.

Turning to `COc1ccc(S(=O)(=O)Nc2ccc3c(c2)C(=O)N([C@H](C)CO)C[C@@H](C)[C@H](CN(C)Cc2ccc(C(F)(F)F)cc2)OCCCC[C@H](C)O3)cc1`, the cytotoxicity call is “inactive”.

Consider `Cc1ccc(S(=O)(=O)N2C[C@@H](O)COC[C@@H]3O[C@H](CC(=O)NCc4ccc(Cl)c(Cl)c4)CC[C@H]32)cc1`, for which the cytotoxicity call is “inactive”.

In the case of `CCCC#Cc1cnc2c(c1)C(=O)N([C@@H](C)CO)C[C@H](C)[C@H](CN(C)S(=O)(=O)c1cccc(OC)c1)O2`, the cytotoxicity call is “inactive”.

Turning to `C[C@@H]1O[C@@H](O[C@@H]2C=C(CO)[C@H]3[C@H](O[C@@H]4O[C@H](CO)[C@@H](O)[C@H](O)[C@H]4O)OC=C[C@H]32)[C@H](O)[C@H](O)[C@H]1OC(=O)/C=C/c1ccccc1`, the cytotoxicity call was “inactive”.

`O=C(C[C@@H]1C[C@@H]2c3cc(NS(=O)(=O)c4ccccc4)ccc3O[C@@H]2[C@@H](CO)O1)NC1CCCCC1`: the cytotoxicity call was “inactive”.

On to `COc1ccc(NC(=O)Nc2ccc3c(c2)C(=O)N([C@H](C)CO)C[C@H](C)[C@@H](CN(C)C(=O)CCC(F)(F)F)OCCCC[C@@H](C)O3)cc1`, for which the cytotoxicity call is “inactive”.

As to `C[C@@H]1CCCCO[C@H](CN(C)Cc2ccc(C(F)(F)F)cc2)[C@@H](C)CN([C@H](C)CO)C(=O)c2cc(NS(=O)(=O)c3cccs3)ccc2O1`, the cytotoxicity call was “inactive”.

Turning to `COc1ccc(NC(=O)Nc2ccc3c(c2)C(=O)N([C@@H](C)CO)C[C@H](C)[C@@H](CN(C)S(=O)(=O)c2ccc(Cl)cc2)OCCCC[C@@H](C)O3)cc1`, the cytotoxicity call is “inactive”.

As to `N#Cc1cnc2c(C(N)=O)cnn2c1N`, the cytotoxicity call is “inactive”.

For the compound `C[C@H]1CN([C@@H](C)CO)C(=O)c2cccc(NC(=O)c3nc4ccccc4s3)c2O[C@H]1CN(C)Cc1ccc(Oc2ccccc2)cc1`, the cytotoxicity call was “active”.

As to `C[C@H](CO)N1C[C@H](C)[C@H](CN(C)Cc2ccc(C(F)(F)F)cc2)Oc2ccc(NS(C)(=O)=O)cc2CC1=O`, the cytotoxicity call is “inactive”.

The values are drawn from the antibiotic and cytotoxicity screens of Wong et al. (2023).
